# From PubChem BioAssay (EPA / NIEHS)
# Where “and” joins values, the source holds several entries; their conditions need not be identical. Equal entries are not always repeated. A structure can be active in one record and inactive in another. Calls of active or inactive are those of the source. How the source made its calls: active means hit-call score of the fitted dose curve at least 0.9, where 1 is the maximum; inactive means score below 0.9.
# Read-out: not listed separately
# Experiment: BSK_BE3C_SRB: Viability Assessment in the BioMAP Diversity Plus: BE3C Assay (AID 2283028);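 further: measured 24 h after chemical dosing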;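 on AC50: fitted both ways so AC50 may mark signal gain or loss versus DMSO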
# Conditions: primary human bronchial epithelial cells
# Method in brief: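 Cells (human bronchial epithelial, primary) are treated with chemicals, and after 24 h the parallel cultures are fixed in 10% TCA. These are then stained with 0.1% SRB and read at 560 nm. Gain or loss of signal is fitted relative to DMSO.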
SMILES,outcome,AC50
CCN=C1C=CC(=C(c2ccc(N(CC)CC)cc2)c2ccc(N(CC)CC)cc2)c2ccccc21,inactive,–
OCC(O)CC(F)(F)C(F)(F)C(F)(F)C(F)(F)F (centres undefined),inactive,–
C=CC(=O)OCC(F)(F)C(F)(F)C(F)(F)COC(=O)C=C,inactive,–
FC(F)(F)C(F)(F)C(F)(F)C(F)(F)C(F)(F)C(F)(F)C(F)(F)CCI,inactive,–
CC(C)(C)c1cc(CCC(=O)NCCCCCCNC(=O)CCc2cc(C(C)(C)C)c(O)c(C(C)(C)C)c2)cc(C(C)(C)C)c1O,inactive,–
OCC(F)(F)C(F)(F)C(F)(F)C(F)(F)C(F)(F)C(F)(F)CO,inactive,–
O=C(c1ccccc1)c1ccc(O)cc1O,inactive,–
Cc1cc(C)c(O)c(C(C)(C)C)c1,–,32 µM (active)
Cc1cnccn1,inactive,–
O=C=Nc1cccc2c(N=C=O)cccc12,inactive,–
O=C(O)CCC(F)(F)C(F)(F)C(F)(F)C(F)(F)C(F)(F)C(F)(F)C(F)(F)F,inactive,–
COC(F)(C(F)F)C(F)(F)F (centres undefined),inactive,–
CCOC(=O)CC(=O)C(F)(F)C(F)(F)F,inactive,–
OC(O)C(F)(F)C(F)(F)F,inactive,–
OCCCC(F)(F)C(F)(F)C(F)(F)C(F)(F)C(F)(F)C(F)(F)C(F)(F)C(F)(F)F,–,51.9 µM (active) and 48.7 µM (active)
CO[Si](C)(CCC(F)(F)C(F)(F)C(F)(F)C(F)(F)C(F)(F)C(F)(F)F)OC,inactive,–

SMILES,outcome,AC50
O=C=NCc1cccc(CN=C=O)c1,inactive,–
Nc1cc([N+](=O)[O-])cc(Cl)c1O,inactive,–
C=CC(=O)OCCC(F)(F)C(F)(F)C(F)(F)C(F)(F)F,inactive,–
NCC(F)(F)C(F)(F)C(F)(F)C(F)(F)C(F)(F)C(F)(F)C(F)(F)C(F)(F)F,inactive,–
OCC(F)(F)C(F)(F)C(F)(F)CO,inactive,–
O=S(=O)(O)CCC(F)(F)C(F)(F)C(F)(F)C(F)(F)C(F)(F)C(F)(F)C(F)(F)C(F)(F)F,inactive,–
O=C1c2c(O)ccc(Nc3ccc(CCO)cc3)c2C(=O)c2c([N+](=O)[O-])ccc(O)c21,inactive,–
CCOC(C=C(C)CCC=C(C)C)OCC,inactive,–
NC(=O)C(F)(F)C(F)(F)C(F)(F)F,inactive,–
CCN(CC)c1ccc2c(c1)Oc1cc(N(CC)CC)ccc1C21OC(=O)c2ccccc21,inactive,–
O=S(=O)(OCC(F)(F)F)C(F)(F)C(F)(F)C(F)(F)C(F)(F)F,inactive,–
OCCCCC(F)(F)C(F)(F)C(F)(F)C(F)(F)F,inactive,–
O=C(O)CCC(F)(F)C(F)(F)C(F)(F)F,inactive,–
O=C(O)C(F)(F)OC(F)(F)C(F)(F)OC(F)(F)C(F)(F)OC(F)(F)F,inactive,–
C[Si](Cl)(Cl)CCC(F)(F)C(F)(F)C(F)(F)C(F)(F)C(F)(F)C(F)(F)F,inactive,–

# Read-out: Thrombomodulin, THBD (gene 7056)
# Experiment: BSK_3C_Thrombomodulin: BioMAP Diversity Plus: 3C Assay for Thrombomodulin Biomarker Activity (AID 2283029)
# Conditions: primary human endothelial cells (HUVEC); actives raise or lower the signal
# Method in brief: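 Endothelial cells from umbilical vein are dosed with test chemical and incubated 24 h. Thrombomodulin is then quantified by ELISA, with DMSO serving as negative control and activity baseline.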
SMILES,AC50,outcome
CCN=C1C=CC(=C(c2ccc(N(CC)CC)cc2)c2ccc(N(CC)CC)cc2)c2ccccc21,4.54 µM (active) and 3.14 µM (active),–
OCC(O)CC(F)(F)C(F)(F)C(F)(F)C(F)(F)F (centres undefined),–,inactive
C=CC(=O)OCC(F)(F)C(F)(F)C(F)(F)COC(=O)C=C,18 µM (active),inactive
FC(F)(F)C(F)(F)C(F)(F)C(F)(F)C(F)(F)C(F)(F)C(F)(F)CCI,–,inactive
CC(C)(C)c1cc(CCC(=O)NCCCCCCNC(=O)CCc2cc(C(C)(C)C)c(O)c(C(C)(C)C)c2)cc(C(C)(C)C)c1O,–,inactive
OCC(F)(F)C(F)(F)C(F)(F)C(F)(F)C(F)(F)C(F)(F)CO,–,inactive
O=C(c1ccccc1)c1ccc(O)cc1O,–,inactive
Cc1cc(C)c(O)c(C(C)(C)C)c1,33.9 µM (active),–
Cc1cnccn1,–,inactive
O=C=Nc1cccc2c(N=C=O)cccc12,–,inactive
O=C(O)CCC(F)(F)C(F)(F)C(F)(F)C(F)(F)C(F)(F)C(F)(F)C(F)(F)F,–,inactive
COC(F)(C(F)F)C(F)(F)F (centres undefined),–,inactive
CCOC(=O)CC(=O)C(F)(F)C(F)(F)F,–,inactive
OC(O)C(F)(F)C(F)(F)F,–,inactive
OCCCC(F)(F)C(F)(F)C(F)(F)C(F)(F)C(F)(F)C(F)(F)C(F)(F)C(F)(F)F,43.7 µM (active) and 56.3 µM (active),–
CO[Si](C)(CCC(F)(F)C(F)(F)C(F)(F)C(F)(F)C(F)(F)C(F)(F)F)OC,–,inactive

SMILES,AC50,outcome
O=C=NCc1cccc(CN=C=O)c1,–,inactive
Nc1cc([N+](=O)[O-])cc(Cl)c1O,–,inactive
C=CC(=O)OCCC(F)(F)C(F)(F)C(F)(F)C(F)(F)F,6.34 µM (active) and 21.1 µM (active),–
NCC(F)(F)C(F)(F)C(F)(F)C(F)(F)C(F)(F)C(F)(F)C(F)(F)C(F)(F)F,–,inactive
OCC(F)(F)C(F)(F)C(F)(F)CO,–,inactive
O=S(=O)(O)CCC(F)(F)C(F)(F)C(F)(F)C(F)(F)C(F)(F)C(F)(F)C(F)(F)C(F)(F)F,–,inactive
O=C1c2c(O)ccc(Nc3ccc(CCO)cc3)c2C(=O)c2c([N+](=O)[O-])ccc(O)c21,10.7 µM (active),–
CCOC(C=C(C)CCC=C(C)C)OCC,3.97 µM (active),–
NC(=O)C(F)(F)C(F)(F)C(F)(F)F,5.95 µM (active),inactive
CCN(CC)c1ccc2c(c1)Oc1cc(N(CC)CC)ccc1C21OC(=O)c2ccccc21,–,inactive
O=S(=O)(OCC(F)(F)F)C(F)(F)C(F)(F)C(F)(F)C(F)(F)F,–,inactive
OCCCCC(F)(F)C(F)(F)C(F)(F)C(F)(F)F,–,inactive
O=C(O)CCC(F)(F)C(F)(F)C(F)(F)F,–,inactive
O=C(O)C(F)(F)OC(F)(F)C(F)(F)OC(F)(F)C(F)(F)OC(F)(F)F,–,inactive
C[Si](Cl)(Cl)CCC(F)(F)C(F)(F)C(F)(F)C(F)(F)C(F)(F)C(F)(F)F,–,inactive
